# Source: PubChem (National Center for Advancing Translational Sciences (NCATS))
# Only some compounds are listed: those with a hit (about 5.7% of all), similar ones and a draw of the others.
# HEK293 tox: cytotoxicity counter-screen for GLP-1 receptor inverse agonists; HEK293 cAMP-luciferase reporter cells, luminescence, 24 h; Potency, µM (top dose mostly 38.3 µM), hits mostly inhibitors; hit rate 0.13% among 410,000; AID 624418;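 note: loss of luciferase light is scored as toxicity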
#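 Here, cytotoxicity is scored as loss of luminescence. The MLSMR collection was tested on cells seeded in medium containing 10% Nu serum, with a 24 hr compound exposure preceded by 12 hours of culture.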
# D3 antag: antagonists of human D3 dopamine receptor; D3R cells, DiscoveRx beta-arrestin luminescence, antagonist mode; active compounds read low; max response, negative = inhibition, %; hit rate 2.5% among 360,000; P35462; AID 652054; in the data active = max response below about -50%; inconclusive = no clear call, values can overlap the other calls
#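 Cells expressing the human receptor were seeded at 1500 cells/well, incubated overnight at 37 degrees C in 5% CO2, then exposed to library compounds with dopamine controls for 90 minutes at 37 degrees C before luminescent detection.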
# D3 ag: activates the human D3 dopamine receptor; max activation, %; D3R DiscoveRx beta-arrestin cells, luminescence, 90 min; P35462; AID 652048; hit rate 0.58% among 410,000; in the data active = max activation above about 30%
#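 Cells at 1500/well, incubated overnight, then treated with pinned compounds (dopamine as control) for 90 min at 37 degrees C. DiscoveRx reagent added for 30 - 60 minutes at room temperature; luminescence read.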
# GLP1R ag: agonists of human GLP-1 receptor; P43220; HEK293 GLP-1R CRE-luciferase, luminescence, 4-6 h; cells express a hypersensitive GLP-1R form; Potency, µM (top dose mostly 45.6 µM), actives largely listed as activators; hit rate 0.007% among 380,000; AID 624172
# GLP1R inv ag: GLP-1 receptor (human) inverse agonism; HEK293 GLP-1R CRE-luciferase, luminescence, 24 h; GLP-1R form is constitutively active; hit rate 1.6% among 410,000; P43220; Potency, µM (highest dose often 38.3 µM), most hits filed as inhibitors; note: nearly all actives have a fitted effect of over 55% in size
#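 qHTS in 1536-well format: reporter HEK293 cells expressing constitutive GLP-1R activity in DMEM + 10% Nu serum, 24 hr with compounds at 37 deg C, luminescence read after 12 min with detection reagent.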
# ClpP mod: qHTS Assay for Activators of ClpP | purified B. subtilis ClpP, FRET peptide cleavage, 20 min | Potency, µM (highest dose often 57.5 µM) | hit rate 1.9% among 340,000; active = well fitted falling curve with a large enough effect; inconclusive = small, poorly fitted or top-dose-only effect; inactive = no such curve, though single readings can be large or run the other way; note: the source files actives as falling curves though it sought activators and does not explain the sign; nearly all actives have a fitted effect of over 65% in size
#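 ClpP 10 microg/mL final, pH 8 Tris/KCl buffer with BSA, glycerol, Tween-20; compound pinned in; FRET-FV substrate; RT 20 min; Ex320/Em430; ΔFRET vs ADEP 5.8 microM, DMSO, no enzyme.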
# Hits are given with their value; – = inactive; ? = inconclusive; · = no result shown. Unless noted, calls come from the whole dose curve; as a rule, active = well fitted curve in the direction sought with a large enough effect; inconclusive = small, poorly fitted or top-dose-only effect, or another doubt; inactive = no such curve, though single readings can be large; an effect the other way counts as inactive or inconclusive.
SMILES,HEK293 tox,D3 antag,D3 ag,GLP1R ag,GLP1R inv ag,ClpP mod
Cc1ccc(C(=O)Nc2ccc(-n3ccnc3P(=O)(O)c3ccccc3)cc2)cc1,–,–,–,–,–,–
COc1cc(C(=O)OCc2cc(=O)c(O)co2)ccc1OC(F)F,–,–,–,–,?,·
O=[N+]([O-])c1ccc(NC(=S)NCCc2ccc(F)cc2)cc1,?,–,–,–,11µM,–
O=C1C=CC(O)C2(CO)OC12 (stereo unspecified),?,–,–,–,?,–
Cc1ccccc1S(=O)(=O)N(C)C[C@@H]1OCc2ccccc2-c2c(n(C)c3ccccc23)C(=O)N([C@H](C)CO)C[C@@H]1C,–,–,–,–,?,–
Cc1ccc(-n2ncc(C(=O)NCCN3CCC(Cc4ccccc4)CC3)c2C2CCN(C(=O)OC(C)(C)C)CC2)cc1,?,·,–,·,10µM,–
COC(=O)C1=C(c2ccc(F)cc2F)C[C@@H]2CC[C@H]1N2C(=O)N1CCC(O)(c2ccc(Cl)cc2)CC1,–,–,–,–,?,–
CCCCOc1ccc(C(=O)NCC(=O)N2CCN(C/C=C/c3ccccc3)CC2)cc1,–,–,–,–,?,–
CCC1(c2cnc[nH]2)Cc2ccccc2C1,·,·,–,–,·,·
Cc1ccc2c(c1)CC1(CN2C)C(=O)NC(=O)N(CCc2ccccc2)C1=O (stereo unspecified),–,–,–,–,–,–
CC(C)=CCN1CC[C@@]2(C)c3cc(O)ccc3C[C@@H]1[C@@H]2C,·,·,–,·,·,·
Clc1ccc2c(c1)C(c1ccccc1)=NCc1nncn1-2,·,·,–,–,·,·
COc1ccccc1N1CCN(Cc2ccc(F)cc2)CC1,–,-82,–,–,?,·
CCN(CC)C(=O)c1ccc(NC(=O)CCCSc2ccccc2)cc1,–,–,–,–,?,·
COc1ccc(CC2c3cc(OC)c(OC)cc3CCN2C)cc1OC (stereo unspecified),–,–,–,–,–,–
CN(C)CCCNC(=S)Nc1ccc(-c2ccccc2)cc1,?,–,–,–,11µM,–
CC1(S(=O)(=O)O)CC(=O)c2ccccc2C1=O (stereo unspecified),–,–,–,–,–,–
S=C(NCCC(c1ccccc1)c1ccccc1)Nc1ccc(Cl)cc1,?,–,–,–,–,–
COC(=O)C1=C(c2ccc(F)cc2OCc2ccccc2)C[C@@H]2CC[C@H]1N2C(=O)NC1CCN(Cc2ccccc2)CC1,–,-108.2,–,–,–,–
O=C(NC(=O)c1c(F)cccc1F)Nc1cc(Cl)c(OC(F)(F)C(F)C(F)(F)F)cc1Cl (stereo unspecified),·,·,–,–,·,·
O=C(N[C@@H]1N=C(c2ccccc2F)c2cccc3c2N(CC3)C1=O)c1cc2ccccc2[nH]1,·,·,–,–,·,·
N#CC1=C(N)C2=CCCC[C@H]2[C@H](c2ccccc2)C1(C#N)C#N,–,–,–,–,4.5µM,–
N#Cc1c(N)n(C2OC(CO)C(O)C2O)c2ncnc(N)c12 (stereo unspecified),?,?,–,–,?,–
O=C(CN1CCOCC1)c1ccc2ccccc2c1,·,·,·,·,·,–
CCOC(=O)[C@]12Cc3cc(Cl)ccc3[C@H]1N(C1CCCCC1)C(=O)c1ccccc12,?,-80,–,–,4.5µM,–
SMILES,HEK293 tox,D3 antag,D3 ag,GLP1R ag,GLP1R inv ag,ClpP mod
COc1ccc([N+](=O)[O-])c(S(=O)(=O)c2ccc(Cl)cc2)n1,10µM,-95,–,–,?,·
COc1ccc2c3c1OC1C(O)C=CC4[C@@H](C2)NCC[C@]314 (stereo partly specified),·,·,·,–,·,·
Cc1ccc(N(C)C(=O)Oc2cccc3cccnc23)cc1,–,–,–,–,?,–
CCn1ccnc1CN1CCCC(C(=O)c2cc(Cl)ccc2OC)C1 (stereo unspecified),?,–,–,–,10µM,·
CCN[C@H](C)Cc1cccc(C(F)(F)F)c1,·,·,–,·,·,·
C=CC[C@@H](CC(=O)N(CCO)Cc1ccccc1)C(=O)NC[C@H](OC(=O)[C@@H](CC=C)CC(=O)OC(C)(C)C)c1ccccc1,–,–,–,–,?,–
Cn1nc(C(C)(C)C)cc1C(=O)N1CCCCC1c1cc(C(=O)Nc2ccc(F)c(Cl)c2)no1 (stereo unspecified),–,–,–,–,10µM,–
CCN1CCN(Cc2ccc(NC(=O)c3cc(NC(=O)c4cc5cccc(OC)c5o4)cc(OC)c3)cc2C(F)(F)F)CC1,?,-58.1,–,–,?,?
CCCCCn1c(=O)c(C(=O)NCc2ccncc2)c(O)c2ccccc21,–,–,–,–,–,–
CN1CCC(c2c[nH]c3ccccc23)C1 (stereo unspecified),–,-100.0,–,–,–,–
COc1ccc(-c2nc(CN3C(=O)CN=C(c4ccccc4)c4ccccc43)c(C)o2)cc1,–,·,–,·,?,–
O=C(CCCN1CCC(n2c(=O)[nH]c3ccccc32)CC1)c1ccc(F)cc1,–,-103.2,–,–,?,–
CCCCCCOc1ccc(CN2CCN(C)CC2)cc1,–,–,–,–,3.16µM,–
CN1C(CC(O)c2ccccc2)CCCC1CC(O)c1ccccc1 (stereo unspecified),–,–,–,?,–,–
COc1cccc([C@@]2(O)CCCC[C@@H]2CN(C)C)c1,–,–,–,?,–,·
O=C(Nc1cccc(-c2csc(Nc3cccc(C(F)(F)F)c3)n2)c1)c1ccccc1,?,–,–,–,2.82µM,–
Cc1cc(O)c(CN2CCN(c3ccccc3)CC2)cc1C,–,-64.8,–,–,–,–
OC(CCCN1CCC(O)(c2ccc(Cl)cc2)CC1)c1ccc(F)cc1 (stereo unspecified),–,-113.9,–,–,?,–
COc1ccc(C2CN(C)CC2C(=O)c2ccc(C)cc2)cc1Cl (stereo unspecified),–,–,–,–,10µM,·
Clc1ccccc1CN1CCN(c2ccccc2Cl)CC1,–,-83.1,–,–,?,–
Cc1ccc(C)c(NC(=O)C(Sc2nc3ccc(C)cc3[nH]2)c2ccccc2)c1 (stereo unspecified),?,–,–,–,3.2µM,·
N#CC1(N2CCCCC2)CCCCC1,·,·,–,–,·,·
CCN(CC)c1ccc(/C=C2\SC(=O)N(C(C)C)C2=O)o1,?,?,–,–,?,–
CCC(C)C1NC(=O)C2CCCN2C(=O)C(CC(C)C)OC(=O)CCNC(=O)C(C)N(C)C(=O)C(C(C)C)N(C)C1=O (stereo unspecified),4.5µM,–,–,–,?,–
COc1ccccc1CN1CCN(C(=O)COc2ccc3ccccc3c2)CC1,–,–,–,–,10µM,–
CCc1cc(C(=O)N2CCN(c3ccccc3OC)CC2)sc1C,?,–,–,–,?,·
COc1cccc(/C=C/c2nc(C#N)c(NC3CCCCC3)o2)c1,–,·,–,·,–,–
